Values joined by “and” are separate entries in the source; they are usually repeats but may differ in a detail not shown here. Equal values may be shown once. The panel holds about 79,000 compounds, 15% with a hit somewhere; the sample as a whole holds those more often. Rule as the data show it: active = growth inhibition above about 70%; inactive = the rest.
How the values were obtained:
[1] = NCI Yeast Anticancer Drug Screen. Data for the rad50 strain (AID 155);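 also: 0% = growth of vehicle-only cultures of the same strain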; settings: S. cerevisiae rad50 strain growth inhibition; at 50.0 µM; active compounds read high
Procedure, shortened: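 Yeast carrying a defined DNA repair defect were exposed to test compounds, and growth was compared with vehicle-treated controls to give percent inhibition.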

[2] = NCI Yeast Anticancer Drug Screen. Data for the mec2-1 strain (AID 157); settings: S. cerevisiae mec2-1 strain, at 50.0 µM, active compounds read high
Procedure, shortened: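 Growth inhibition is read against vehicle-treated controls after compound exposure of the mec2-1 yeast strain, which is defective in DNA damage repair or cell cycle control.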

[3] = NCI Yeast Anticancer Drug Screen. Data for the sgs1 mgt1 strain (AID 161);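 also: 0% = growth of cultures given vehicle only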; settings: S. cerevisiae sgs1 mgt1 strain, at 50.0 µM, active compounds read high
Procedure, shortened: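 Compounds are added to genetically altered yeast, and growth is compared with cultures given vehicle alone to give percent inhibition.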

[4] = NCI Yeast Anticancer Drug Screen. Data for the cln2 rad14 strain (AID 165);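 also: 0% = growth equal to vehicle treated cultures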; settings: S. cerevisiae cln2 rad14 strain, at 50.0 µM, active compounds read high
Procedure, shortened: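 Growth inhibition, relative to vehicle-treated controls, is the read-out. The test organism is a yeast strain with defined genetic alterations, cln2 rad14.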

[5] = NCI Yeast Anticancer Drug Screen. Data for the bub3 strain (AID 167); settings: S. cerevisiae bub3 mutant strain, at 50.0 µM, active compounds read high
Procedure, shortened: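 Compounds were applied to a genetically altered yeast strain carrying a cell-cycle control defect. Growth inhibition was scored against vehicle-treated controls.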

[6] = NCI Yeast Anticancer Drug Screen. Data for the mlh1 rad18 strain (AID 175); settings: S. cerevisiae mlh1 rad18 strain growth inhibition; at 50.0 µM; active compounds read high
Procedure, shortened: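 Cells of a genetically altered yeast strain, deficient in DNA damage repair, were treated with compound. Their growth was then compared with that of vehicle-treated cultures to give inhibition.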

Measured: growth inhibition

O=c1cc2oc3cc(O)c(O)cc3c(-c3ccccc3)c-2cc1O
inactive: [1] -4.25% and 15.2% | [2] -16.1% and 32.5% | [3] -3.15% and 25.9% | [4] -5.9% and -23.8% | [5] -10.2% and 15.9% | [6] -4.15% and 34.9%

COC1OCC(OC(=O)c2ccccc2)C(OC(=O)c2ccccc2)C1OC(=O)c1ccccc1 (stereo unspecified)
inactive: [1] 7.5% and 19.6% | [2] 1.15% and -3.25% | [3] 15.7% and -3.7% | [4] 19.5% and -0.3% | [5] -1.55% and -3.65% | [6] 6.15% and -8.55%

CCOC(=O)C(c1ccccc1)c1cccc(C(C(=O)OCC)c2ccccc2)n1 (stereo unspecified)
inactive: [1] 3.1% and 8.55% | [2] 0.2% and 0.1% | [3] -16.9% and -33.5% | [4] -3.05% and -41.7% | [5] 1.8% and -3.6% | [6] 17.6% and -13.7%

NC(=O)CC(N)C(=O)O (stereo unspecified)
inactive: [1] -4.4% and -5.3% | [2] -30.1% and -1.65% | [3] -10.8% and -4.4% | [4] -1% and 11.7% | [5] 1.5% and -13.7% | [6] 0.7% and 2.65%

CC1(C)Cc2[nH]c3ccccc3c2C(C)(C)N1
inactive: [1] -35% and 6.55% | [2] -16.4% and 23.3% | [3] -6.35% and 14.5% | [4] -64% and -6.15% | [5] -4.5% and 12.5% | [6] 3.8% and 10.5%

OCC1OC(n2cnc3cncnc32)C(O)C1O (stereo unspecified)
inactive: [1] 12.4% and 3.3% | [2] -40% and 24.9% | [3] 13.4% and 23.4% | [4] 12.3% and -35.8% | [5] -3.65% and 22.6% | [6] 2.15% and 29.9%

Cc1cc(=O)[nH]c2ccc(Cc3ccccc3)cc12
inactive: [1] -1.2% and 28.1% | [2] 10.4% and 5.75% | [3] -7.75% and 17.6% | [4] -26.2% and 6% | [5] -4.6% and -2.65% | [6] 16.9% and 21.9%

Nc1cc2ccc(S(=O)(=O)O)cc2cc1S(=O)(=O)O
inactive: [1] 44.5% and 10.7% | [2] 14.8% and 10.9% | [3] 17.6% and -1.75% | [4] -12.3% and -14.9% | [5] 8.8% and 11.2% | [6] 29.5% and 35.3%

CC(=O)OCC1OC(CCC#N)C(OC(C)=O)C(OC(C)=O)C1OC(C)=O (stereo unspecified)
inactive: [1] 10.7% and 1.7% | [2] 15.5% and 14.2% | [3] 17.4% and 2.35% | [4] -12% and -1.35% | [5] 9.3% and -4.05% | [6] 13.6% and 11.3%

COC1OCCC(n2c(C)cc3c(N)ncnc32)C1O (stereo unspecified)
inactive: [1] -7.3% and 1.55% | [2] -19.2% and -8.6% | [3] -28.6% and -11.8% | [4] -4.15% and -1.7% | [5] -22.1% and -20.6% | [6] -29.2% and 2.05%

COc1ccc(-c2cc(-c3ccco3)c(C#N)c(=O)n2C2OC(COC(C)=O)C(OC(C)=O)C(OC(C)=O)C2OC(C)=O)cc1 (stereo unspecified)
inactive: [1] 8.3% and -23% | [2] 12.3% and 1.9% | [3] 23.9% and 4% | [4] 42.2% and 8.8% | [5] 16.8% and -2.2% | [6] 11.1% and -19.1%

COc1ccc2c(=O)oc3c(OC)cc(CCN(C)C)c4c(=O)oc1c2c34
inactive: [1] 62.9% and -8.15% | [2] -0.55% and -23.4% | [3] 0.35% and -57.6% | [4] 4.3% and -24.4% | [5] 20.2% and -43.8% | [6] 25.4% and -30.3%

CC(=O)NC(Cc1ccccc1)C(=O)O (stereo unspecified)
inactive: [1] 11.1% and -7.55% | [2] -3% and -7.6% | [3] 15.7% and 4.25% | [4] 6.3% and -52.9% | [5] 6.25% and -14.1% | [6] -18.3% and -27.1%

CC(=O)Nc1ccc(C=O)cc1
inactive: [1] 13.1% and 25.1% | [2] 3.5% and 19.1% | [3] 14.8% and 24.1% | [4] -18.1% and 8.75% | [5] -4.15% and -9.2% | [6] 4.9% and 28%

OC(CBr)C(O)C(O)C(O)CBr (stereo unspecified)
inactive: [1] 13.9% and 16.8% | [2] 7.6% and -4.25% | [3] 4.15% and -11.3% | [4] 8.75% and -9.4% | [5] -10.8% and 0.2% | [6] -13% and -11.9%

NC(CCCc1ccccc1)C(=O)O (stereo unspecified)
inactive: [1] 7.05% and 3.35% | [2] -7.4% and 0.65% | [3] -5.15% and 1.45% | [4] -77% and -22.5% | [5] 20.6% and -1.2% | [6] -26.9% and -10%

Cc1ccc(S(=O)(=O)NC(CCC(=O)O)C(=O)O)cc1 (stereo unspecified)
inactive: [1] -11.2% and -4.6% | [2] -22.7% and 7.2% | [3] 0.15% and 0.2% | [4] -6.75% and -12.2% | [5] 21.1% and 6.9% | [6] -12.4% and 9.75%

CC(C)(CO)C(O)C(=O)NCCS(=O)(=O)O (stereo unspecified)
inactive: [1] -6.8% and -16.3% | [2] -4.35% and -1.8% | [3] 15.2% and 3.4% | [4] -14% and -11.9% | [5] 9.05% and 21.9% | [6] -3.1% and -27.3%

O=C(NCc1ccccc1)C1C(=O)C(=O)N(Cc2ccccc2)C1=O (stereo unspecified)
inactive: [1] -29.4% and 4.55% | [2] -22.6% and 0.8% | [3] -12.2% and -8.45% | [4] 2% and 14% | [5] -8.8% and -3.45% | [6] -36% and 2.6%

COC12C=CC(CC1)C(C)(C)C2O (stereo unspecified)
inactive: [1] 7.6% and 0.25% | [2] -0.75% and -7.75% | [3] -1.55% and -2.25% | [4] -11% and -14.2% | [5] 7.85% and 14.7% | [6] 4.25% and 1.9%

CC(C)(SCc1ccccc1)C(N)C(=O)O (stereo unspecified)
inactive: [1] 8.05% and -6.85% | [2] 10.3% and -17% | [3] 1.65% and -33.1% | [4] 2.2% and -33.8% | [5] -3.45% and -31.3% | [6] 6.1% and -10.3%
